Measured values reported in the supplement of paper PMC7366291.
Where a name gives a salt, the structure may show the parent alone. ± gives the standard deviation of the averaged measurements.

test system: Danio rerio Tg(wt1b:EGFP) embryo, pronephros; assay: pronephric angle neck segment to proximal convoluted tubule (mean of left and right), fold change vs DMSO control; higher = larger pronephric angle; settings: 25 µM; exposure: 24-48 hpf
Outline: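 Using a Fiji macro, distances and angles were calculated from 16 reference points set by hand on maximum projections of pronephroi imaged dorsally (470 nm, 10 z-slices) in agarose-filled 96-well plates. The dechorionated Tg(wt1b:EGFP) zebrafish embryos had received 25 μM compound in 0.5% DMSO in HEPES-buffered E3 with 0.003% PTU from 24 to 48 hpf at 28.5°C. Values more than 2 SD from a feature's mean were excluded. Each feature appears as a fold change over the mean of DMSO-treated embryos from the same day.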

Row | SMILES | pronephric angle neck segment
1 | CCC1(CC)C(=O)C=CNC1=O [Pyrithyldione] | 0.9934 ± 0.0041
2 | CCN(CC)C(C)C(=O)c1ccccc1 (stereo unspecified) [Amfepramone hydrochloride] | 1.01 ± 0.0072
3 | CN(C)C(=O)Oc1cccc([N+](C)(C)C)c1 [Neostigmine bromide] | 1.09 ± 0.053
4 | CCC(=O)O[C@@](Cc1ccccc1)(c1ccccc1)[C@@H](C)CN(C)C [Levopropoxyphene napsylate] | 0.996 ± 0.044
5 | COc1ccc2c(c1)[C@]13CCCC[C@@H]1[C@H](C2)N(C)CC3 [Dextromethorphan hydrobromide monohydrate] | 1.04 ± 0.036
6 | CCN[C@@H](C)Cc1cccc(C(F)(F)F)c1 [Dexfenfluramine hydrochloride] | 1.01 ± 0.03
7 | CC[C@@H](CO)NC(=O)[C@@H]1C=C2c3cccc4[nH]cc(c34)C[C@H]2N(C)C1 [Methylergometrine maleate] | 1.05 ± 0.031
8 | CCC(COC(=O)c1cc(OC)c(OC)c(OC)c1)(c1ccccc1)N(C)C (stereo unspecified) [Trimebutine] | 1.01 ± 0.012
9 | O=C(CCCN1CCC2(CC1)C(=O)NCN2c1ccccc1)c1ccc(F)cc1 [Spiperone] | 1.06 ± 0.078
10 | CCC1(C)CC(=O)NC(=O)C1 [Bemegride] | 0.968 ± 0.027
11 | CN1C(=O)CCS(=O)(=O)C1c1ccc(Cl)cc1 (stereo unspecified) [Chlormezanone] | 0.989 ± 0.059
12 | CC(C)N(CCC(C(N)=O)(c1ccccc1)c1ccccn1)C(C)C (stereo unspecified) [Disopyramide] | 1.05 ± 0.038
13 | C[C@]12CCC(=O)C(O)=C1CC[C@@H]1[C@@H]2CC[C@]2(C)C(=O)CC[C@@H]12 [Formestane] | 0.9657 ± 0.0071
14 | NC(=O)C[S+]([O-])C(c1ccccc1)c1ccccc1 (stereo unspecified) [Modafinil] | 1 ± 0.041
15 | NC(=O)OCCCc1ccccc1 [Phenprobamate] | 1.01 ± 0.05
16 | CC(Cc1ccc(O)cc1)NCC(O)c1cc(O)cc(O)c1 (stereo unspecified) [Fenoterol hydrobromide] | 0.916 ± 0.028

Row | SMILES | pronephric angle neck segment
17 | C#CCN(C)[C@H](C)Cc1ccccc1 [Selegiline hydrochloride] | 0.98 ± 0.017
18 | C[C@]12CCC(=O)C=C1C=C[C@@H]1[C@@H]2CC[C@@]2(C)[C@H]1CC[C@@]2(O)CCC(=O)O [Canrenoic acid potassium salt] | 0.97 ± 0.046
19 | CC(=O)[C@H]1CC[C@H]2[C@@H]3CC[C@H]4C[C@H](O)CC[C@]4(C)[C@H]3C(=O)C[C@]12C [Alfaxalone] | 1.02 ± 0.027
20 | O=C(CCCN1CCC(n2c(=O)[nH]c3ccccc32)CC1)c1ccc(F)cc1 [Benperidol] | 0.992 ± 0.033
21 | C#C[C@]1(O)CC[C@H]2[C@@H]3CCC4=CC(=O)CCC4=C3C=C[C@@]21CC [Gestrinone] | 1.03 ± 0.038
22 | CC(Cc1ccccc1)NCCC(c1ccccc1)c1ccccc1 (stereo unspecified) [Prenylamine lactate] | 0.953 ± 0.032
23 | C[N+]1(C)[C@@H]2CC[C@H]1C[C@@H](OC(=O)C(CO)c1ccccc1)C2 (stereo partly specified) [Methylatropine nitrate] | 1.06 ± 0.017
24 | O=P1(NCCCl)OCCCN1CCCl (stereo unspecified) [Ifosfamide] | 1.06 ± 0.023
25 | C[C@@H]1CN([C@H]2CC[C@](C#N)(c3ccc(F)cc3)CC2)CC[C@]1(C(=O)O)c1ccccc1 [Levocabastine hydrochloride] | 0.959 ± 0.011
26 | CC(C)c1c(CN(C)C(C)Cc2ccccc2)n(C)n(-c2ccccc2)c1=O (stereo unspecified) [Famprofazone] | 1.084 ± 0.0087
27 | NCCc1c[nH]c2ccc(O)cc12 [Serotonin hydrochloride] | 1.064 ± 0.007
28 | CN[C@@H]1[C@@H](O)[C@@H](O[C@@H]2[C@@H](O)[C@H](O[C@H]3O[C@H](CN)CC[C@H]3N)[C@@H](N)C[C@H]2N)OC[C@]1(C)O.CN[C@@H]1[C@@H](O)[C@@H](O[C@@H]2[C@@H](O)[C@H](O[C@H]3O[C@H]([C@@H](C)N)CC[C@H]3N)[C@@H](N)C[C@H]2N)OC[C@]1(C)O.CN[C@@H]1[C@@H](O)[C@@H](O[C@@H]2[C@@H](O)[C@H](O[C@H]3O[C@H]([C@@H](C)NC)CC[C@H]3N)[C@@H](N)C[C@H]2N)OC[C@]1(C)O [Gentamicine sulfate] | 1.01 ± 0.029
29 | CC(C)[N+](C)(CCC(C(N)=O)(c1ccccc1)c1ccccc1)C(C)C [Isopropamide iodide] | 0.983 ± 0.025
30 | C[C@@H]1C[C@@H]([C@H](O)CC2CC(=O)NC(=O)C2)C(=O)[C@@H](C)C1 [Cycloheximide] | 1.73 ± 0.19
31 | CCC1=C[C@H]2CN3CCc4c([nH]c5ccccc45)[C@](C(=O)OC)(C2)[C@H]13 [Catharanthine] | 1 ± 0.032
